{"source": "PubChem BioAssay (EPA / NIEHS)", "note": "Several values for one entry are separate records, joined by “and”; a condition that tells them apart may be missing. Equal values may be shown once. Records with an inconclusive call do not appear. Activity calls are given as the source filed them. How the source made its calls: active means hit-call score of the fitted dose curve at least 0.9, where 1 is the maximum; inconclusive means response in the unintended direction; inactive means score below 0.9.", "data": [{"target": "Cytochrome P450 2C19 (Homo sapiens) (UniProt P33261)", "experiment": "NVS_ADME_hCYP2C19: NovaScreen (NVS) CYP450-related Enzyme Activity (ADME) Assay for human CYP2C19 (AID 2283113);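 on AC50: potency for inhibition seen as loss of fluorescent signal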", "method_in_brief": "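Cell-free recombinant human CYP2C19 from insect cells, fluorescent substrate; activity read by fluorescence intensity 1 h after dosing. Primary screen in duplicate at 10 uM; actives retested in concentration series. Signal loss versus acetonitrile negative control.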", "values": [{"smiles": "OC(Cc1ccccc1Cl)(Cn1[nH]cnc1=S)C1(Cl)CC1", "note": "(stereo unspecified)", "AC50": "0.689 µM (active)"}, {"smiles": "O=[N+]([O-])c1ccc(Nc2ccccc2)cc1", "AC50": "5 µM (active)"}, {"smiles": "Cc1cc(C(C)(C)c2ccc(O)c(C)c2)ccc1O", "AC50": "1.04 µM (active)"}, {"smiles": "CN(C)C(=S)S", "outcome": "inactive"}, {"smiles": "CCOC(=O)CCN(SN(C)C(=O)Oc1cccc2c1OC(C)(C)C2)C(C)C", "AC50": "3.01 µM (active)"}, {"smiles": "CC1(C)[C@H](C(=O)O[C@H](C#N)c2cccc(Oc3ccccc3)c2)[C@@H]1/C=C(\\Cl)C(F)(F)F", "AC50": "848 nM (active) and 3.32 µM (active)"}, {"smiles": "CC(C=O)Cc1ccc2c(c1)OCO2", "note": "(stereo unspecified)", "AC50": "5 µM (active)"}, {"smiles": "[Cl][Sn]([c]1ccccc1)([c]1ccccc1)[c]1ccccc1", "AC50": "1.25 µM (active)"}, {"smiles": "CCOP(=O)(OCC)OC(=CCl)c1ccc(Cl)cc1Cl", "AC50": "1.45 µM (active)"}, {"smiles": "CNC(=O)CSP(=O)(OC)OC", "AC50": "2.11 µM (active)"}, {"smiles": "CCOC(=O)C(SP(=S)(OC)OC)c1ccccc1", "note": "(stereo unspecified)", "AC50": "5 µM (active)"}]}]}
